# Bioassay records: PubChem, several laboratories
# In the library only some 1.2% were active in any assay of this set; here they are far more common.
# Gli-Sufu block – antagonists of Gli-Sufu signaling; Sufu-KO-LIGHT fibroblasts, Gli luciferase reporter luminescence; inhibition, % at 5 µM; actives 0.74% (n = 340,000);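 active means inhibition above about 55%, limit read from the data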;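 further: 0% = DMSO-treated cells and 100% = wells with medium but no cells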
# NCOA3 inh – inhibitors of human steroid receptor coactivator 3 (SRC3); Q9Y6Q9; HEK293 GAL4-SRC3 luciferase reporter, luminescence; inhibition, % at 3.6 µM; actives 0.17% (n = 360,000);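 active means inhibition above a per-campaign cutoff, the mean of all compounds plus 3 SD, cut at about 60% in these data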;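 further: 0% = DMSO-treated cells and 100% = gossypol-treated cells at 36 µM; higher means less SRC3-driven luciferase light from the GAL4 reporter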
# NR2F2 inh – inhibitors of human COUP-TFII (NR2F2) | inhibition, % at 8.6 µM | P24468 | actives 0.7% (n = 370,000) | AID 686940 | HEK293T NGFI-A luciferase reporter, luminescence;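 active means inhibition above a per-plate cutoff, mean inhibition of test wells between control levels plus 3 SD, cut at about 38% in these data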;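 further: cells cotransfected with COUP-TFII expression vector driving the NGFI-A reporter; 0% = median of COUP-TF2 test wells and 100% = reporter-only cells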
# NCOA1 inh – human NCOA1 inhibition; HEK293 GAL4-SRC1 luciferase reporter, luminescence; inhibition, % at 3.6 µM; Q15788; actives 0.12% (n = 360,000); AID 588354;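 active means inhibition above the campaign mean plus 3 SD, with each screening campaign given its own cutoff, cut at about 60% in these data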;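 further: 0% = DMSO treated cells and 100% = gossypol at 36 µM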
# NCOA2 inhibitor – inhibits human steroid receptor coactivator 2 | Q15596 | HEK293 GAL4-SRC2 luciferase reporter, luminescence | inhibition, % at 9 µM | actives 0.17% (n = 370,000);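 active means inhibition above the mean inhibition of all tested compounds plus 3 SD, set per campaign, cut at about 52% in these data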;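 further: 0% = DMSO treated cells and 100% = cells given Gossypol at 36 µM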
# NR5A2 inv ag – inverse agonists of human LRH-1 (NR5A2); O00482; actives 0.13% (n = 360,000); inhibition, % at 3.6 µM; HEK293T StAR-luciferase reporter, LRH-1 transfected, 24 h;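 active means inhibition above the mean inhibition of all tested compounds plus 3 SD, cut at about 73% in these data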;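 further: 0% = DMSO wells and 100% = reporter-only cells lacking LRH-1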
# Target sequence (O00482 whole entry, looked up): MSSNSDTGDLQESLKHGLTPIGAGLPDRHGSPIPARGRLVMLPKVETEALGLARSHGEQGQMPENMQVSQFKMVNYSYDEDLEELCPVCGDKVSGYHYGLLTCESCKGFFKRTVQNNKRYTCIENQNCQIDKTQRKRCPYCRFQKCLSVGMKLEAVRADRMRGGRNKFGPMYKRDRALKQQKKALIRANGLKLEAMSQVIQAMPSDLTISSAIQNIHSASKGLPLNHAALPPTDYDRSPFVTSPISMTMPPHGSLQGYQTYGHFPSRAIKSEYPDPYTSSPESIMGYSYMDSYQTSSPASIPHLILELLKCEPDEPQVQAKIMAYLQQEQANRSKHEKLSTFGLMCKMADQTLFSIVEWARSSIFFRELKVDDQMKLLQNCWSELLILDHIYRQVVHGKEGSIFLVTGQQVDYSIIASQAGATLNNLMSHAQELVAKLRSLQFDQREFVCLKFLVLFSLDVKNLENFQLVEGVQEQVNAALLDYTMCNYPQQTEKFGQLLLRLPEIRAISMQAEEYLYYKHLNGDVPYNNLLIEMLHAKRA
# VP16 Luc counter – inhibits VP16 reporter, flagging COUP-TFII antagonist hits | shares compounds with NR2F2 inh | HEK293 Gal4-VP16 luciferase reporter, luminescence | inhibition, % at 8.5 µM | actives 25% (n = 2,500) | AID 687007; in the data active means inhibition above about 13%
# COUP-TFII conf – confirmation of human COUP-TFII (NR2F2) inhibitors; HEK293 NGFI-A luciferase reporter, luminescence; actives 45% (n = 2,500); shares compounds with NR2F2 inh; inhibition, % at 8.5 µM;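 active means mean inhibition over three repeats above a set limit taken from the earlier primary screen, cut at about 38% in these data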;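 further: 100% = cells given the luciferase reporter alone without the COUP-TF2 vector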
# * marks the source's active call; other numbers are inactive results; x = no result shown.
SMILES,Gli-Sufu block,NCOA3 inh,NR2F2 inh,NCOA1 inh,NCOA2 inhibitor,NR5A2 inv ag,VP16 Luc counter,COUP-TFII conf
COc1ccc2cc3cc(C(=O)Nc4cc(OC)c(OC)c(OC)c4)oc3nc2c1,11,45,50*,63*,24,46,-6,19
CCCCOCCCNC(=O)C[C@H]1C[C@@]2(C(=O)OC)C(=C[C@H](COCc3ccccc3)O[C@@H]2C)N(CCC2=CCCCC2)C1=O,x,x,17,x,-4,x,x,x
CCN(CC)S(=O)(=O)c1ccc(C(=O)Nc2ccc(Cc3ccncc3)cc2)cc1,48,21,51*,11,3,26,9,56*
Cc1ccc(C(=O)O)cc1NC(=S)NC(=O)Cc1ccccc1,-21,-15,-9,10,12,13,x,x
Cc1ccc(NC(=O)c2cc(S(=O)(=O)NCCC3=CCCCC3)ccc2F)cc1,7,22,61*,21,31,38,3,33
CCN(CC)S(=O)(=O)c1cccc(NC(=O)COC(=O)c2[nH]c(C)c(C(C)=O)c2C)c1,x,41,62*,45,21,40,2,60*
COc1ccc(CCC(=O)Nc2ccc(Cl)c(S(=O)(=O)N3CCCC3)c2)cc1,2,19,59*,31,21,27,-1,38*
Cc1sc2ncnc(N/N=C/c3cccc(O)c3)c2c1C,14,-31,-14,-33,-31,-66,x,x
COC(=O)[C@H]1[C@@H](O)[C@@]2(O)c3c(OC)cc(OC)cc3O[C@@]2(c2ccc(OC)cc2)[C@@H]1c1ccc(F)cc1,x,x,84*,x,62*,x,5,65*
CC[N+](C)(CC)CCOC(=O)C(O)(c1ccccc1)C1CCCCC1 (stereo not drawn),5,-25,2,-2,-11,18,x,x
COc1ccc(-c2cn3c(C)c(C(=O)Nc4cccc(NC(C)=O)c4)sc3n2)cc1,3,-32,59*,14,4,-2,-29,-5
O=C(CCCN1C(=O)S/C(=C\c2ccccc2)C1=O)NNC(=O)c1ccccc1O,36,71*,61*,60,78*,42,82*,87*
CC1CCN(C(=O)c2cccc(S(=O)(=O)N3CCN(c4ccccc4)CC3)c2)CC1,-2,1,9,-5,-12,13,x,x
COc1ccc(NC(=O)CN(C)C(=O)c2c(-c3ccccc3Cl)noc2C)cc1,-9,12,-9,-20,-21,1,x,x
COc1cc(SC)ccc1C(=O)N1CCN(Cc2ccc3c(c2)OCO3)CC1,7,21,48*,13,32,-8,5,10
CC(C)C(=O)NC(c1ccco1)c1ccc2cccnc2c1O (stereo not drawn),-3,45,5,11,34,38,x,x
COC(=O)c1cc(S(=O)(=O)N2CCN(c3ccc(F)cc3)CC2)c[nH]1,-47,16,1,7,-18,1,x,x
O=C(Nc1ccc(CN2CCOCC2)cc1)c1ccc(Br)cc1,-31,-34,-13,-35,-21,-36,x,x
CCC(C)Oc1ccc(C(=O)Nc2ccc(CN3CCOCC3)cc2)cc1 (stereo not drawn),5,8,40*,5,7,-5,-16,12
COC(=O)C1=C(C)N(C)C(=NCc2ccccc2C(F)(F)F)NC1c1ccc(F)cc1 (stereo not drawn),x,x,-2,x,19,x,x,x
CC1=C/C(=N\NC(=S)Nc2cccnc2)CC(C)(C)C1,8,-48,39*,-37,3,-19,-16,3
O=C(N/N=C1\CCSc2ccc(F)cc21)c1cccnc1,-2,-1,-12,-25,-17,-22,x,x
Cc1ccc2c(c1)sc(-c1ccc(N(C)C)cc1)[n+]2C,56*,-55,58*,-30,-20,16,-25,53*
Cc1cc(N2CCCC2)ccc1NC(=O)COc1cccc(C(F)(F)F)c1,12,21,40*,23,18,24,6,35
Cc1ccc(CN2CCCCC(NC(=O)c3ccc(COc4ccccc4)cc3)C2=O)cc1 (stereo not drawn),x,x,51*,x,18,x,-10,23
SMILES,Gli-Sufu block,NCOA3 inh,NR2F2 inh,NCOA1 inh,NCOA2 inhibitor,NR5A2 inv ag,VP16 Luc counter,COUP-TFII conf
CCC(NC(=O)CN1CCN(c2cccc(OC)c2)CC1)c1ccccc1 (stereo not drawn),x,x,-17,x,-3,x,x,x
COc1ccc(-c2nc3ccccc3n2Cc2ccccc2)cc1,8,-7,-11,-14,-35,-7,x,x
Nn1c(SCC(=O)Nc2ccc(OCc3ccccc3)cc2)nnc1-c1cc(-c2ccc(F)cc2)n[nH]1,x,x,-18,x,5,x,x,x
CCn1c(SCC(=O)c2[nH]c(C)c(C(C)=O)c2C)nnc1-c1cccs1,7,20,52*,18,-8,18,3,13
Cc1nc(N2CCN(C(=O)COc3ccccc3C)CC2)c2c3c(sc2n1)CCCC3,x,x,76*,x,x,x,-7,-18
CCOC(=O)c1csc(NC(=O)C2CCCN(S(=O)(=O)c3ccc([N+](=O)[O-])cc3)C2)n1 (stereo not drawn),x,x,46*,x,14,x,-7,23
COC(=O)C1=C(C(=O)OC)[C@@]2([C@@H](Cc3ccc(C)cc3)Nc3ccccc3)C=C[C@@H]1O2,x,x,81*,x,x,x,31*,28
CS(=O)(=O)N1C[C@]2(c3ccccc3)CC1Cc1ccccc12,x,x,0,x,x,x,x,x
O=C1CCc2cc(S(=O)(=O)Nc3ccc4c(c3)OCCO4)ccc2N1,x,x,-2,x,x,x,x,x
CCC(=O)N1CCN(c2nc3ccccc3s2)CC1,1,-83,-24,-64,-48,-118,x,x
COc1ccc(-c2cn[nH]c2-c2ccc(OCc3ccc([N+](=O)[O-])cc3)cc2O)cc1OC,15,32,38*,12,21,9,-7,25
Cc1c(P(=S)(c2ccccc2)c2ccccc2)[n+]2ccccc2n1C/C=C/c1ccccc1,x,49,38*,29,-43,47,5,4
Cc1noc(C)c1NC(=O)Nc1ccc2c(c1)C(=O)N([C@@H](C)CO)C[C@@H](C)[C@H](CN(C)S(=O)(=O)c1ccc(F)cc1)OCCCC[C@H](C)O2,x,x,-9,x,x,x,x,x
O=C(Nc1ccc(Oc2ccccc2)cc1)C1CCCN1S(=O)(=O)c1cccc2cccnc12 (stereo not drawn),x,x,42*,x,19,x,13,35
CCn1c(C)cc(C(=O)CN2C(=O)c3ccccc3S2(=O)=O)c1C,64*,47,41*,52,34,45,41*,72*
COc1ccccc1N1CCN(Cc2cc(Br)c(O)c3ncccc23)CC1,58*,54,47*,46,28,73*,2,15
CCn1c(C)[n+](Cc2ccccc2)c2ccc(C(=O)OC)cc21,6,19,2,-4,-29,11,x,x
